Experimental data taken from PubChem BioAssay (NCATS).
Several values for one entry are separate records, joined by “and”; a condition that tells them apart may be missing. Equal values may be shown once. Records with an inconclusive call do not appear. Some structures have more than one record in an assay (separate samples or runs), and their calls can disagree. Activity calls are given as the source filed them. Unless noted, calls follow the shape of the dose curve; as a rule, active = well fitted curve in the direction sought with a large enough effect; inconclusive = small, poorly fitted or top-dose-only effect, or another doubt; inactive = no such curve, though single readings can be large; an effect the other way counts as inactive or inconclusive.

Tests used:
[1] = qHTS for Inhibitors of Plasmodium falciparum (DD2) proliferation (AID 504314);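 also: parasite DNA measured by SYBR Green fluorescence after red cell lysis; plate controls were DMSO vehicle for no effect and artemisinin wells for full effect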
Method in brief: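 Normalization used 0.29 uM artemisinin as full inhibition and DMSO as baseline. Parasitized erythrocytes were exposed to compounds for 72 h (37C, 5% CO2), then lysed with saponin/Triton buffer containing SYBR Green I.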

[2] = qHTS for Inhibitors of Plasmodium falciparum (GB4) proliferation (AID 504315); also: nearly all actives have a fitted effect of over 50% in size; also: potency is read from the fitted curve at half-maximal effect
Method in brief: (§1)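 Parasite growth measured as SYBR Green DNA fluorescence (ex 485, em 535 nm) after overnight lysis following 72 h culture at 37 °C, 0.3% parasitemia, 2.5% hematocrit. Values normalized against DMSO and 0.29 uM artemisinin controls, with plate-stack correction.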

[3] = qHTS for Inhibitors of Plasmodium falciparum (7G8) proliferation (AID 504316); also: nearly all actives have a fitted effect of over 65% in size; also: potency is read from the fitted curve at half-maximal effect
Method in brief: as §1

[4] = qHTS for Inhibitors of Plasmodium falciparum (HB3) proliferation (AID 504318); also: nearly all actives have a fitted effect of over 60% in size; also: potency is read from the fitted curve at half-maximal effect
Method in brief: as §1

[5] = qHTS for Inhibitors of Plasmodium falciparum (CP250) proliferation (AID 504320);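 also: plate controls were DMSO vehicle for no effect and 0.29 µM artemisinin control for full effect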
Method in brief: as §1

[6] = molecular target: Atrial natriuretic peptide receptor 1 (Homo sapiens) (UniProt P16066); assay: Natriuretic polypeptide receptor (hNpr1) antagonism - Pilot CMLD screen (AID 1347052; calls by dose curve;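 also: HEK293 cells with hNpr1 stimulated by hNppA peptide at 0.1 nM; cGMP level read as GloSensor luciferase luminescence after agonist stimulation; series mostly up to about 9.2 µM; % is scaled to controls: 0 for no effect and ±100 for the full control effect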)
[7] = molecular target: Cytochrome P450 3A4 (Homo sapiens) (UniProt P08684); assay: qHTS Assay for Activators of Cytochrome P450 3A4 (AID 885); also: nearly all actives have a fitted effect of over 65% in size
Method in brief: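 Using 20nM recombinant human CYP3A4 in potassium phosphate (200mM), substrate Luciferin-PPXE at 25uM, luminescent luciferin detection followed a 60-min RT NADPH reaction; data scaled to 57 uM ketoconazole.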

[8] = molecular target: Cytochrome P450 2C19 (Homo sapiens) (UniProt P33261); assay: qHTS Assay for Inhibitors and Substrates of Cytochrome P450 2C19 (AID 899); also: potency is read from the fitted curve at half-maximal effect; nearly all actives have a fitted effect of over 60% in size
Method in brief: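 Signal comes from luciferase acting on luciferin released by CYP2C19-mediated hydroxylation of Luciferin-H EGE, 10uM (KM). Assay mix: 5nM enzyme, 50mM KPO4; 60 min at 37C with NADPH regeneration. Data normalized against 57uM ketoconazole.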

[9] = qHTS Assay for Identification of Small Molecule Agonists for Hypoxia Response Element Signaling Pathway (AID 914; active = well fitted activation curve with a large enough effect in the signal ratio, with a control signal flat, not every such curve was filed as active; the % refers to the signal ratio; also: % of control where 0% means no effect); details: ME-180 (cervical carcinoma) HRE-bla reporter, beta-lactamase ratio, CoCl2, 17 h; stronger effect = higher value
Method in brief: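 HRE-bla ME-180 cells, overnight plating in Opti-MEM with 0.5% dialyzed FBS; cpd titration + EC50 CoCl2, 17 h, 37 degrees Celsius; CCF4 2.5 h RT; 460/530 nm ratio; AC50.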

Cytochrome P450 3A4 (Homo sapiens), sequence (P08684 whole entry, looked up): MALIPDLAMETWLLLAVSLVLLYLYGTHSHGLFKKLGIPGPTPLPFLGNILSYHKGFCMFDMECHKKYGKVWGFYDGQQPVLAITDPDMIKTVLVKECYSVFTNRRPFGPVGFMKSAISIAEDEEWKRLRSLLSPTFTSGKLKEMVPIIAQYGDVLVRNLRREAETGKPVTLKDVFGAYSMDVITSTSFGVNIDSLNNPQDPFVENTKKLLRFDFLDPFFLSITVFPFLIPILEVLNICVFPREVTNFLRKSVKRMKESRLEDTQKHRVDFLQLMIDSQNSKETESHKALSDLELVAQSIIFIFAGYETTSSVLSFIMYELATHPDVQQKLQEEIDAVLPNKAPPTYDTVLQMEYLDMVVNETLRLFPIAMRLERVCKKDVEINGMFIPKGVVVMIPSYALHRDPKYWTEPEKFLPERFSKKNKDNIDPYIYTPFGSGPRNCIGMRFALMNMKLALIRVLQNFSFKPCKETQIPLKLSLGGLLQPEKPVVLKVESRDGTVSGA
Atrial natriuretic peptide receptor 1 (Homo sapiens), sequence (P16066 whole entry, looked up): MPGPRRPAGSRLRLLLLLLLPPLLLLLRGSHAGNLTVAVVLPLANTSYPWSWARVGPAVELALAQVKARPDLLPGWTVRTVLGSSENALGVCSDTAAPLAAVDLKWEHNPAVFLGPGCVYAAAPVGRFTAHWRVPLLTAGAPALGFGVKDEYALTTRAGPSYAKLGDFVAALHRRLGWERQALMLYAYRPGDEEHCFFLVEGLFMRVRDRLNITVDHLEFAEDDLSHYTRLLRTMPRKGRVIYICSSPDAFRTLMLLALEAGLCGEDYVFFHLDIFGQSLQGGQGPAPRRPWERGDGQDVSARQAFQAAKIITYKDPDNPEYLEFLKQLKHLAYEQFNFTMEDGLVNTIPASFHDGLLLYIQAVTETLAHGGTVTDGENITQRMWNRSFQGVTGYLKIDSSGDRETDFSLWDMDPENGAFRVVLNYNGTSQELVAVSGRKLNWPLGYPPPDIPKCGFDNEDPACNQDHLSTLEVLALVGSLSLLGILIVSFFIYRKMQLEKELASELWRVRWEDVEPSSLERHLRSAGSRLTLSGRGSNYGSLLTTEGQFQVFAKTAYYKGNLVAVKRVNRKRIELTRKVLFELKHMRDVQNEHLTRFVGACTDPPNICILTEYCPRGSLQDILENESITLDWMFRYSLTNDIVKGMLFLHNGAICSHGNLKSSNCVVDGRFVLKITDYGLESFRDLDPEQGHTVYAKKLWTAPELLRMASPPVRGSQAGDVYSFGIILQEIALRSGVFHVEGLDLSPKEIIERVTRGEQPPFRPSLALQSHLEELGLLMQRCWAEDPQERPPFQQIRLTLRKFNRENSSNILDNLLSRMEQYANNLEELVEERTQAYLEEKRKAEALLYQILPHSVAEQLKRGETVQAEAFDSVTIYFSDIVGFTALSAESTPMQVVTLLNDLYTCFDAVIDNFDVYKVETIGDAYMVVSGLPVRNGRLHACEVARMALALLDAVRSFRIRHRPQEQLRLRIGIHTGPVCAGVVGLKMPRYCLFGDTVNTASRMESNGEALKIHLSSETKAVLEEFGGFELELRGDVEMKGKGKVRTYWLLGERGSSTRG
Cytochrome P450 2C19 (Homo sapiens), sequence (P33261 whole entry, looked up): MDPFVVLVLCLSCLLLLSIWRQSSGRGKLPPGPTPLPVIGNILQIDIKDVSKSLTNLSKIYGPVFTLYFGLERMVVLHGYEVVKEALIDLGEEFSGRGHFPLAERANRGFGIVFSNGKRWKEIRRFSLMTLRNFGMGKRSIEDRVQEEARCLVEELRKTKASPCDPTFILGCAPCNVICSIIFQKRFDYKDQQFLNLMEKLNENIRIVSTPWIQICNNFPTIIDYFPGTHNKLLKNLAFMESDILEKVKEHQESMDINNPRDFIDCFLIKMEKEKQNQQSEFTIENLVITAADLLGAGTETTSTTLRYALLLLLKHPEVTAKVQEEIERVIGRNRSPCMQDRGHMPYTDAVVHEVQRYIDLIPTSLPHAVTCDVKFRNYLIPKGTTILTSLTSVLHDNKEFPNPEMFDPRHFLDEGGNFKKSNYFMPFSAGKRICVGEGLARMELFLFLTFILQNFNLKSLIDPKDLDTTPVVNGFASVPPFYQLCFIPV

CC(=O)OC[C@H]1O[C@H](CC=NO[C@@H](C)c2cc(-c3c(C)cc(C)cc3C)no2)C=C[C@@H]1OC(C)=O
inactive: Potency [1] | Potency [2] | Potency [3] | Potency [4] | Potency [5] | Potency [6]

CC#CCN1C(=O)NC(c2ccccc2)C(C#N)=C1C (centres undefined)
inactive: Potency [1] | Potency [2] | Potency [3] | Potency [4] | Potency [5] | Potency [6]

CC1(OC(=O)c2ccc(Cl)nc2)C(=O)C=C2C=C3CCCN3C=C2C1=O (centres undefined)
inactive: Potency [1] | Potency [2] | Potency [3] | Potency [4] | Potency [5] | Potency [6]

CSc1nnc2c(n1)C[C@H](c1ccccc1)[C@@H](C)[C@@H](C(=O)N1CCCC1)C2
inactive: Potency [1] | Potency [2] | Potency [3] | Potency [4] | Potency [5] | Potency [6]

C[C@H]1Cc2c(-c3ccccc3)nc3c(c2CO1)CN(C(=O)c1cccnc1)CC3
inactive: Potency [1] | Potency [2] | Potency [3] | Potency [4] | Potency [5] | Potency [6]

C[C@@H]1C[C@](C)(C(=O)c2ccc3c(c2)OCO3)C=C1c1ccc2c(c1)OCO2
inactive: Potency [1] | Potency [2] | Potency [3] | Potency [4] | Potency [5] | Potency [6]

CCN1C(=O)NC(c2ccco2)C(C(C)=O)=C1C (centres undefined)
inactive: Potency [1] | Potency [2] | Potency [3] | Potency [4] | Potency [5] | Potency [6]

C=COCCN1C=C(C(=O)OCC)C(c2ccccc2)NC1=O (centres undefined)
inactive: Potency [1] | Potency [2] | Potency [3] | Potency [4] | Potency [5] | Potency [6]

COc1ccc(-c2nc(-c3ccccc3)oc2Nc2ccc3ccccc3c2)cc1
inactive: Potency [1] | Potency [2] | Potency [3] | Potency [4] | Potency [5] | Potency [6]

C=CCOC(=O)NC(c1ccc(F)c(F)c1)C(C(=O)COC)C(=O)OC (centres undefined)
inactive: Potency [1] | Potency [2] | Potency [3] | Potency [4] | Potency [5] | Potency [6]

C=C[C@@]1(C)CCC=C2C(=O)CCC[C@H]21
inactive: Potency [1] | Potency [2] | Potency [3] | Potency [4] | Potency [5] | Potency [6]

CC(C)[C@@H](OCc1ccccc1)[C@H](C)C=NOC[C@@H](O)COCc1ccco1
inactive: Potency [1] | Potency [2] | Potency [3] | Potency [4] | Potency [5] | Potency [6]

COC(=O)[C@@]1(Cc2ccccc2-c2ccco2)C=C[C@H](C)[C@@H](c2ccccc2)N1C(=O)C(F)(F)F
inactive: Potency [1] | Potency [2] | Potency [3] | Potency [4] | Potency [5] | Potency [6]

O=C1C[C@@H](c2ccccc2)[C@H](c2ccc(Br)cc2)O1
inactive: Potency [1] | Potency [2] | Potency [3] | Potency [4] | Potency [5] | Potency [6]

COC(=O)[C@H](C=C[C@H](C)Cc1cc(Br)cc(OCc2ccccc2)c1OC)OCc1ccccc1
inactive: Potency [1] | Potency [2] | Potency [3] | Potency [4] | Potency [5] | Potency [6]

O=C(OCC(F)(F)F)[C@H](O)[C@@H](O)C(=O)OCC(F)(F)F
inactive: Potency [1] | Potency [2] | Potency [3] | Potency [4] | Potency [5] | Potency [6]

C=CCNC(=O)N1C2=NC(C(=O)OC)=C(C(=O)OC)[C@@H]3N(C)c4ccccc4[C@]23C[C@H]1CO
inactive: Potency [1] | Potency [5] | Potency [6]
inactive and 2.94 µM (active): Potency [4]
inactive and 1.9 µM (active): Potency [2]
inactive and 1.69 µM (active): Potency [3]

O=C(C=NO)NCCCCNC(=O)C=NO
inactive: Potency [1] | Potency [2] | Potency [3] | Potency [4] | Potency [5] | Potency [6]

OC[C@H]1O[C@H](C#Cc2ccc(F)cc2F)C=C[C@H]1O
inactive: Potency [1] | Potency [2] | Potency [3] | Potency [4] | Potency [5] | Potency [6]

CCOC(=O)NN=C1C[C@@H](O)[C@@H](O)[C@@H]2[C@H]3C(=O)N(c4cccc(Oc5ccccc5)c4)C(=O)[C@@H]3CC[C@@H]12
inactive: Potency [1] | Potency [2] | Potency [3] | Potency [4] | Potency [5] | Potency [6]

CON(C)C(=O)c1nnc2c3ccccc3n(S(=O)(=O)c3ccc(C)cc3)c2n1
inactive: activity change, positive = activation [7] -39.7% [at 11.4 µM] and -50.5% [at 11.4 µM] | Potency [1] | Potency [2] | Potency [3] | Potency [4] | Potency [5] | Potency [6]

C[C@@H]1CC[C@H]2C(=O)NC[C@@H](O)CN2[C@@H]1c1ccc(Br)cc1
inactive: activity change, positive = activation [7] -42.5% [at 11.4 µM] | activation [9] -3.48% | Potency [1] | Potency [2] | Potency [3] | Potency [4] | Potency [5] | Potency [6]
active: Potency [8] 2000 nM

CCOC(=O)C1=CN(CCNC(=O)OC(C)(C)C)C(=O)NC1c1ccccc1 (centres undefined)
inactive: Potency [1] | Potency [2] | Potency [3] | Potency [4] | Potency [5] | Potency [6]

COc1cccc2c1[C@H](C=Cc1ccccc1)[C@@H]([C@H](O)CO)OC2
inactive: Potency [1] | Potency [2] | Potency [3] | Potency [4] | Potency [5] | Potency [6]

CCOC(=O)C(C)=NNC(C)=O
inactive: Potency [1] | Potency [2] | Potency [3] | Potency [4] | Potency [5] | Potency [6]
